Measured values taken from publication PMC5540273 (PLoS ONE, 2017).
Where two headings read alike, the source gives them in different places.

How the values were obtained:
[1] = test system: FGFR1; settings: concentration: 1 μM, replicates: in singlicate; n = 1
[2] = test system: FGFR2; settings: concentration: 1 μM, replicates: in singlicate; n = 1
[3] = test system: FGFR3; settings: concentration: 1 μM, replicates: in singlicate; n = 1
[4] = test system: FGFR4; settings: concentration: 1 μM, replicates: in singlicate; n = 1
[5] = test system: FGR; settings: concentration: 1 μM, replicates: in singlicate; n = 1
[6] = test system: FLT1; settings: concentration: 1 μM, replicates: in singlicate; n = 1
[7] = test system: FLT3-autoinhibited; settings: concentration: 1 μM, replicates: in singlicate; n = 1
[8] = test system: FLT3; settings: concentration: 1 μM, replicates: in singlicate; n = 1
[9] = test system: FLT4; settings: concentration: 1 μM, replicates: in singlicate; n = 1
[10] = test system: FRK; settings: concentration: 1 μM, replicates: in singlicate; n = 1
[11] = test system: FYN; settings: concentration: 1 μM, replicates: in singlicate; n = 1
[12] = test system: GAK; settings: concentration: 1 μM, replicates: in singlicate; n = 1
[13] = test system: T1, GCN2(Kin.Dom.2,S808G); settings: concentration: 1 μM, replicates: in singlicate; n = 1
T1 construct: gene EIF2AK4

[14] = test system: GRK1; settings: concentration: 1 μM, replicates: in singlicate; n = 1
[15] = test system: T2, GRK2; settings: concentration: 1 μM, replicates: in singlicate; n = 1
T2 construct: gene ADRBK1

[16] = test system: T3, GRK3; settings: concentration: 1 μM, replicates: in singlicate; n = 1
T3 construct: gene ADRBK2

[17] = test system: GRK4; settings: concentration: 1 μM, replicates: in singlicate; n = 1
[18] = test system: GRK7; settings: concentration: 1 μM, replicates: in singlicate; n = 1
[19] = test system: GSK3A; settings: n = 1
[20] = test system: GSK3B; settings: n = 1
[21] = concentration: 1 μM, replicates: in singlicate
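Also: KINOMEscan kinase panel screen.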

For `O=C(Nc1cccc(-c2nn3ccccc3c2-c2ccnc(Nc3cccc(F)c3)n2)c1)c1c(F)ccc(F)c1Cl` [GSK357952], the “%Inh” value [1] was 14%, the “%Inh” value [2] was 0% and the “%Inh” value [3] was 19%. For the same molecule, the “%Inh” value [4] was 0%, the “%Inh” value [5] was 97.1% and the “%Inh” value [6] was 89%. The “%Inh” value [7] was 15%, the “%Inh” value [8] was 51% and the “%Inh” value [9] was 38%. The “%Inh” value [10] was 76%, the “%Inh” value [11] was 66% and the “%Inh” value [12] was 14%. For the same molecule, the “%Inh” value [13] was 1%, the “%Inh” value [14] was 5% and the “%Inh” value [15] was 0%. For the same molecule, the “%Inh” value [16] was 0%, the “%Inh” value [17] was 5% and the “%Inh” value [18] was 0%. For the same molecule, the “%Inh” value [19, 21] was 0% and the “%Inh” value [20, 21] was 6%.

With `O=C(Nc1cccc(Oc2ccc3nc(NC(=O)C4CC4)cn3n2)c1)c1ccccc1C(F)(F)F` the “%Inh” value [1] was 1%, the “%Inh” value [2] was 23% and the “%Inh” value [3] was 0%. For the same molecule, the “%Inh” value [4] was 2%, the “%Inh” value [5] was 55% and the “%Inh” value [6] was 99.7%. The “%Inh” value [7] was 0%, the “%Inh” value [8] was 20% and the “%Inh” value [9] was 99.9%. The “%Inh” value [10] was 30%, the “%Inh” value [11] was 33% and the “%Inh” value [12] was 4%. The “%Inh” value [13] was 7%, the “%Inh” value [14] was 9% and the “%Inh” value [15] was 0%. For the same molecule, the “%Inh” value [16] was 0%, the “%Inh” value [17] was 46% and the “%Inh” value [18] was 0%. The “%Inh” value [19, 21] was 7% and the “%Inh” value [20, 21] was 0%.

With `CNC(=O)c1ccccc1Nc1nc(Nc2ccc(N3CCOCC3)cc2)ncc1Cl.Cl` [GSK1576028] the “%Inh” value [1] was 99.7%, the “%Inh” value [2] was 97.2% and the “%Inh” value [3] was 99%. For the same molecule, the “%Inh” value [4] was 92.3%, the “%Inh” value [5] was 98.1% and the “%Inh” value [6] was 89%. The “%Inh” value [7] was 96.2%, the “%Inh” value [8] was 99.3% and the “%Inh” value [9] was 99.9%. The “%Inh” value [10] was 86%, the “%Inh” value [11] was 98.3% and the “%Inh” value [12] was 96.9%. For the same molecule, the “%Inh” value [13] was 100%, the “%Inh” value [14] was 15% and the “%Inh” value [15] was 13%. The “%Inh” value [16] was 0%, the “%Inh” value [17] was 84% and the “%Inh” value [18] was 3%. The “%Inh” value [19, 21] was 76% and the “%Inh” value [20, 21] was 72%.

`Cn1cc(-c2ccc3c(c2)CCN3C(=O)Cc2cccc(F)c2)c2c(N)ncnc21` [GSK2603358] was tested, and the “%Inh” value [1] was 0%, the “%Inh” value [2] was 0% and the “%Inh” value [3] was 0%. The “%Inh” value [4] was 0%, the “%Inh” value [5] was 46% and the “%Inh” value [6] was 63%. For the same molecule, the “%Inh” value [7] was 0%, the “%Inh” value [8] was 66% and the “%Inh” value [9] was 6%. The “%Inh” value [10] was 0%, the “%Inh” value [11] was 0% and the “%Inh” value [12] was 16%. For the same molecule, the “%Inh” value [13] was 33%, the “%Inh” value [14] was 0% and the “%Inh” value [15] was 0%. The “%Inh” value [16] was 36%, the “%Inh” value [17] was 0% and the “%Inh” value [18] was 0%. For the same molecule, the “%Inh” value [19, 21] was 4% and the “%Inh” value [20, 21] was 12%.

`Cl.Cl.NCC(NCc1ccc(-c2ccnc3[nH]ccc23)s1)c1ccccc1` (stereo not drawn) [GSK1321565] was tested, and the “%Inh” value [1] was 4%, the “%Inh” value [2] was 0% and the “%Inh” value [3] was 19%. The “%Inh” value [4] was 1%, the “%Inh” value [5] was 23% and the “%Inh” value [6] was 18%. The “%Inh” value [7] was 12%, the “%Inh” value [8] was 75% and the “%Inh” value [9] was 5%. For the same molecule, the “%Inh” value [10] was 0%, the “%Inh” value [11] was 0% and the “%Inh” value [12] was 34%. For the same molecule, the “%Inh” value [13] was 0%, the “%Inh” value [14] was 50% and the “%Inh” value [15] was 0%. For the same molecule, the “%Inh” value [16] was 37%, the “%Inh” value [17] was 82% and the “%Inh” value [18] was 83%. The “%Inh” value [19, 21] was 0% and the “%Inh” value [20, 21] was 0%.

With `Cl.Cl.NCC(C(=O)Nc1cc(Br)c(-c2ccnc3[nH]ccc23)s1)c1ccccc1` (stereo not drawn) [GSK1269851] the “%Inh” value [1] was 30%, the “%Inh” value [2] was 8% and the “%Inh” value [3] was 27%. The “%Inh” value [4] was 44%, the “%Inh” value [5] was 55% and the “%Inh” value [6] was 16%. The “%Inh” value [7] was 20%, the “%Inh” value [8] was 86% and the “%Inh” value [9] was 0%. The “%Inh” value [10] was 12%, the “%Inh” value [11] was 30% and the “%Inh” value [12] was 83%. For the same molecule, the “%Inh” value [13] was 0%, the “%Inh” value [14] was 56% and the “%Inh” value [15] was 13%. For the same molecule, the “%Inh” value [16] was 62%, the “%Inh” value [17] was 86% and the “%Inh” value [18] was 13%. For the same molecule, the “%Inh” value [19, 21] was 0% and the “%Inh” value [20, 21] was 7%.

`CCn1c(-c2nonc2N)nc2c(C#CC(C)(C)O)ncc(OCCCCN)c21.O=C(O)C(F)(F)F.O=C(O)C(F)(F)F` [GSK507274] was tested, and the “%Inh” value [1] was 0%, the “%Inh” value [2] was 60% and the “%Inh” value [3] was 5%. The “%Inh” value [4] was 9%, the “%Inh” value [5] was 33% and the “%Inh” value [6] was 23%. For the same molecule, the “%Inh” value [7] was 0%, the “%Inh” value [8] was 0% and the “%Inh” value [9] was 15%. The “%Inh” value [10] was 26%, the “%Inh” value [11] was 0% and the “%Inh” value [12] was 41%. The “%Inh” value [13] was 13%, the “%Inh” value [14] was 65% and the “%Inh” value [15] was 0%. For the same molecule, the “%Inh” value [16] was 44%, the “%Inh” value [17] was 21% and the “%Inh” value [18] was 75%. For the same molecule, the “%Inh” value ([19]; 1 µM) was 78% and the “%Inh” value ([20]; 1 µM) was 100%.

`COCCOCCOc1cc2ncc3c4ccc(C#N)cc4[nH]c3c2cc1OC` was tested, and the “%Inh” value [1] was 0%, the “%Inh” value [2] was 25% and the “%Inh” value [3] was 18%. The “%Inh” value [4] was 4%, the “%Inh” value [5] was 30% and the “%Inh” value [6] was 17%. For the same molecule, the “%Inh” value [7] was 90.1%, the “%Inh” value [8] was 99.5% and the “%Inh” value [9] was 20%. The “%Inh” value [10] was 16%, the “%Inh” value [11] was 15% and the “%Inh” value [12] was 99.3%. The “%Inh” value [13] was 94.6%, the “%Inh” value [14] was 29% and the “%Inh” value [15] was 7%. The “%Inh” value [16] was 0%, the “%Inh” value [17] was 83% and the “%Inh” value [18] was 0%. The “%Inh” value [19, 21] was 0% and the “%Inh” value [20, 21] was 0%.

`CN(C)Cc1ccc(-c2ccc3c(Nc4ccc(Oc5ccccn5)cc4)ccnc3c2)o1` [GW567148] was tested, and the “%Inh” value [1] was 0%, the “%Inh” value [2] was 12% and the “%Inh” value [3] was 5%. For the same molecule, the “%Inh” value [4] was 0%, the “%Inh” value [5] was 81% and the “%Inh” value [6] was 32%. The “%Inh” value [7] was 53%, the “%Inh” value [8] was 95.5% and the “%Inh” value [9] was 21%. The “%Inh” value [10] was 25%, the “%Inh” value [11] was 71% and the “%Inh” value [12] was 82%. The “%Inh” value [13] was 0%, the “%Inh” value [14] was 0% and the “%Inh” value [15] was 0%. For the same molecule, the “%Inh” value [16] was 0%, the “%Inh” value [17] was 0% and the “%Inh” value [18] was 10%. The “%Inh” value [19, 21] was 0% and the “%Inh” value [20, 21] was 6%.
